From PubChem BioAssay AID504466 (National Center for Advancing Translational Sciences (NCATS), 2011) come the findings set out here.

About 4,200 (1.3%) of roughly 330,000 compounds were called active. Entries that show only a call come without a potency. Roughly 6% stayed inconclusive and do not appear here. This is one part of a sample in which actives are shown more often than they occur. Calls come from the whole dose curve; as a rule, active = well fitted activation curve with a large enough effect; inconclusive = small, poorly fitted or top-dose-only effect; inactive = no such curve, though single readings can be large or run the other way.
Potency is the fitted concentration of half-maximal effect.

The nature of this assay: qHTS screen for small molecules that induce genotoxicity in human embryonic kidney (HEK293T) cells expressing luciferase-tagged ELG1. Note: nearly all actives have a fitted effect of over 60% in size. The following applies: HEK293T ELG1-luciferase reporter, luminescence, 16 h; series mostly up to 46 µM. The method in brief: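 ELG1-luciferase HEK293T cells, 2,000/well; compound pinned in; 16 hr, 37 °C, 5% CO2; ONE-Glo, 30 min RT; luminescence on CCD imager.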
Take `O=C(Nn1cnc2ccccc2c1=O)c1ccccc1`: the Potency result was “inactive”.

Consider `CN1CN(C)c2ccc([N+](=O)[O-])c3cccc1c23`, for which the Potency result was “inactive”.

As for `O=C1/C(=C/c2cccs2)CCc2ccccc21`, the Potency was 8.2 µM (active).

With `Cc1c(Cl)cnc(NC(=O)COC(=O)C2CCCC2)c1Cl`, the Potency result is “inactive”.

For the compound `Cc1ccc(SCC(=O)c2cc(C)c(OC(=S)N(C)C)c(C)c2)cc1`, the Potency was 7.31 µM (active).

Turning to `CC(=O)Nc1cccc(C(=O)OCC(=O)NCc2cc(C)c(O)c(C)c2)c1`, the Potency was 14.6 µM (active).

Consider `Cc1ccc(-c2nc3ccccc3[nH]2)cc1N`, for which the Potency was 1.64 µM (active).

Consider `c1csc(-c2cn3c(n2)SCC3)c1`, for which the Potency result is “inactive”.

In the case of `Cc1ccc(-c2noc(CSc3nnc(-c4ccccc4)n3C)n2)cc1`, the Potency entry is “inactive”.

For the compound `COc1ccc(-n2nnnc2-c2nc3ccccc3s2)cc1`, the Potency is 1.46 µM (active).

As to `O=C1N[C@H](Cc2c[nH]c3ccccc23)COC(=O)[C@H](Cc2ccc(F)cc2)C/C=C\C[C@H]1CC(=O)N(CCO)Cc1ccccc1`, the Potency entry is “inactive”.

As for `CCn1c2ccc(F)cc2c2nnc(SCCN3CCOCC3)nc21`, the Potency entry is “inactive”.

Turning to `CCCn1nnc2sc3c(c2c1=O)CCC(C)C3` (configuration not stated), the Potency was 11.6 µM (active).

As to `COc1ccc(S(=O)(=O)N(C)C)cc1NC(=O)CSc1ncccn1`, the Potency entry was “inactive”.

For `COc1cc(OC)cc(C(=O)NNC(=O)Cc2cccs2)c1`, the Potency entry was “inactive”.

Take `COc1ccc(NC(=O)CS(=O)(=O)c2ccccc2)cc1`: the Potency entry is “inactive”.

As to `CC(Oc1ccc2c(-c3ccccc3)cc(=O)oc2c1)C(=O)NC(Cc1c[nH]c2ccccc12)C(=O)O` (configuration not stated), the Potency entry is “inactive”.

On to `Cc1ccc(-c2csc(NC3OC(=O)c4ccccc43)n2)cc1` (configuration not stated), for which the Potency entry is “inactive”.

In the case of `CS(=O)(=O)c1ccc(C(=O)NNC(=O)c2cccs2)cc1`, the Potency result is “inactive”.

On to `COc1cccc(NC(=O)COC(=O)c2ccc3ccccc3n2)c1`, for which the Potency result was “inactive”.

As to `O=C(N[C@H]1C/C=C\C(c2ccc(F)cc2)N(Cc2ccccc2)C(=O)C1)OCC1c2ccccc2-c2ccccc21` (some centres not stated), the Potency entry was “inactive”.

Take `COc1cc(NC(=O)c2[nH]cnc2C(N)=O)cc(C(=O)Nc2cccc(C(F)(F)F)c2)c1`: the Potency entry was “inactive”.

In the case of `Cc1noc(C)c1S(=O)(=O)N(C)C[C@H]1Oc2ccc(NC(=O)C3CC3)cc2C(=O)N([C@H](C)CO)C[C@@H]1C`, the Potency entry is “inactive”.

Consider `CN1C(=O)[C@H]2[C@@H](/C=C/c3ccccc3)N3C(=O)CN(Cc4ccc(-c5ccccc5)cc4)C(=O)[C@@]3(C)[C@H]2C1=O`, for which the Potency entry was “inactive”.

Regarding `Cc1cc(N=Nc2ccc3ccccc3c2)ccc1O`, the Potency was 7.3 µM (active).

For the compound `CN1C(=O)c2cccc3c(N)ccc(c23)C1=O`, the Potency result was “inactive”.

As to `COc1ccc2sc(-c3ccc(S(C)(=O)=O)cc3)c(C#Cc3cncn3C)c2c1`, the Potency entry was “inactive”.

In the case of `CC(=O)Nc1ccc(-c2nc3ccccc3o2)cc1`, the Potency was 3.26 µM (active).

Take `Cc1ccc(NC(=O)NC(=O)c2ccccc2)cc1F`: the Potency entry was “inactive”.

Regarding `COc1ccc(CC(=O)N[C@@H]2c3cc(OC)c(OC)cc3C[C@H]2OCc2ccccc2)cc1`, the Potency entry was “inactive”.

Consider `Cc1ccc(C(=O)OCC(=O)N2CCCCCC2)cc1S(=O)(=O)N1CCOCC1`, for which the Potency result was “inactive”.

Regarding `COc1cc(OC)c2c(-c3cccc(-c4cccc(N)c4)c3)cc(=O)oc2c1`, the Potency entry was “inactive”.

Take `CC(C)(C)NC(=O)NC(=O)COC(=O)Cc1ccc(Cl)cc1Cl`: the Potency result is “inactive”.

As for `COc1c(Cl)cc(C(=O)Nc2ccc(Cl)cn2)cc1Cl`, the Potency entry is “inactive”.

On to `Cc1ccc(OCCCC(=O)NC(C)c2ccccc2)c(C)c1` (configuration not stated), for which the Potency entry was “inactive”.

As to `CC(=O)N(O)CCCCCNC(=O)CCC(=O)N(O)CCCCCNC(=O)CCC(=O)N(O)CCCCCNC(=O)CCC(=O)O`, the Potency result is “inactive”.

For the compound `O=C(Nc1cccc2ccccc12)c1onc2c1CCCC2`, the Potency is 16.4 µM (active).

Take `CCN(CC)c1ccc(/C=N/NC(=O)CNC(=O)c2cccs2)cc1`: the Potency entry is “inactive”.

On to `CCC1C/C(=C/c2cccs2)C(=O)/C(=C/c2cccs2)C1` (configuration not stated), for which the Potency result was “inactive”.

Regarding `CCN(CC)C(=O)[C@H]1CC(CC(=O)NCc2ccco2)C(=O)N2CCc3c([nH]c4ccccc34)[C@]12C` (some centres not stated), the Potency result was “inactive”.

Take `Cc1ccc(-c2csc(NC(=O)Cn3[nH]c(=O)c4ccccc4c3=O)n2)cc1`: the Potency entry was “inactive”.

Regarding `C=CC[C@H](CC(=O)N(CCO)Cc1ccccc1)C(=O)N[C@@H](COC(=O)[C@@H](CC=C)Cc1ccc(F)cc1)Cc1ccccc1`, the Potency result is “inactive”.

Regarding `Cc1ccc(NC(=O)C2CCC(C(C)(C)C)CC2)cc1S(=O)(=O)N1CCOCC1` (configuration not stated), the Potency entry is “inactive”.

As for `O=C(Nc1nc(-c2ccc(-c3ccccc3)cc2)cs1)c1cnccn1`, the Potency result was “inactive”.

On to `CC(C)(C)OC(=O)CNC(=O)c1[nH]cnc1C(=O)N[C@@H](CCCCN)C(=O)OC(C)(C)C`, for which the Potency entry is “inactive”.

With `O=C(NC(=O)c1ccccc1)Nc1ccccc1O`, the Potency was 1.83 µM (active).

`Cc1ccc(-n2cc3ccc([N+](=O)[O-])cc3n2)cc1`: the Potency was 2.91 µM (active).

For `CN(C(=O)COC(=O)Cc1ccccc1[N+](=O)[O-])C1CCS(=O)(=O)C1` (configuration not stated), the Potency result is “inactive”.

Consider `O=C(NN=Cc1ccc(N2CCOCC2)cc1)c1cc2ccccc2cc1O`, for which the Potency result was “inactive”.

Consider `Oc1ccccc1-c1cc(-c2ccc(Cl)cc2)n[nH]1`, for which the Potency is 2.31 µM (active).

Regarding `Cc1ccc(-c2noc(CSc3nnc(-c4ccncc4)n3-c3ccc(F)cc3)n2)cc1`, the Potency result is “inactive”.

In the case of `Cc1cccc(-n2ncc3c(=O)[nH]c(SCC(=O)Nc4cc(C)on4)nc32)c1`, the Potency result is “inactive”.

As to `Oc1c(Br)cccc1/C=N/Nc1c(F)c(F)c(F)c(F)c1F`, the Potency entry is “inactive”.

For the compound `O=C1COc2ccc(C(=O)COC(=O)c3ccccc3Cl)cc2N1`, the Potency result was “inactive”.

For the compound `C[C@H]1CN([C@@H](C)CO)C(=O)Cc2cc(NC(=O)Cc3ccccc3)ccc2O[C@H]1CN(C)S(=O)(=O)c1cccs1`, the Potency result was “inactive”.

In the case of `CCCc1cc(C(=O)N2CCCC(CO)(CCCc3ccccc3)C2)n(C)n1` (configuration not stated), the Potency entry is “inactive”.

As to `CC[C@]12c3[nH]c4cc(CCC(=O)N(C)C)ccc4c3CCN1C(=O)[C@@H](CC(=O)NCc1ccco1)C[C@@H]2C(=O)N1CCN(C(=O)c2ccco2)CC1`, the Potency result was “inactive”.

Regarding `CC(=O)Nc1cccc(-c2cnc3ccccc3n2)c1`, the Potency was 10.3 µM (active).

Turning to `Cc1cccc(OCC(=O)OCC(=O)Nc2ccc(Cl)cn2)c1`, the Potency entry is “inactive”.

On to `COc1ccc(/C=N\NC(=O)c2sc(N)nc2C)cc1OC`, for which the Potency result was “inactive”.

For `COC(=O)CSc1nc(C)c2ccc(OC)cc2n1`, the Potency entry was “inactive”.

As to `Cc1ccc(-c2noc(CC(c3ccccc3)c3ccccc3)n2)cc1`, the Potency result was “inactive”.

Regarding `CN(CC(=O)Nc1ccc(OC(F)F)cc1)S(=O)(=O)/C=C/c1ccccc1`, the Potency entry was “inactive”.

With `Cc1cc(OCc2cc(C(=O)NCc3cc(C(C)C)no3)no2)cc(C)c1Cl`, the Potency is 3.66 µM (active).

Turning to `CCc1nc(Nc2ccc(NC(C)=O)cc2)c2oc3ccccc3c2n1`, the Potency entry is “inactive”.

Consider `Cc1ccc(C(=O)NNC(=O)CSc2nnc3ccccn23)cc1`, for which the Potency result is “inactive”.

Take `N#CCC(=O)Nc1ccc(C(=O)OCC(=O)Nc2sc3c(c2C#N)CCCC3)cc1`: the Potency result is “inactive”.

With `Cc1nn(C)cc1N1C(=O)c2cccc3c(N)ccc(c23)C1=O`, the Potency result was “inactive”.

On to `COc1ccc(C(=O)NCc2ccccc2C)cc1S(=O)(=O)NC1CCCC1`, for which the Potency entry is “inactive”.

With `COc1ccc(-c2noc(CSc3ccc(C)cc3)n2)cc1`, the Potency result was “inactive”.

`O=C(COC(=O)/C=C/c1cccc(Cl)c1)NCc1cccs1`: the Potency entry was “inactive”.

Take `O=C(CSCc1ccccc1)N1CCc2ccccc21`: the Potency was 2.59 µM (active).

Take `Cc1ccc(S(=O)(=O)NCC(=O)NNC(=O)c2ccc(Br)cc2)cc1C`: the Potency result is “inactive”.

With `COc1ccccc1N(CC(=O)N/N=C(\C)c1ccccc1O)S(=O)(=O)c1ccc(C)cc1`, the Potency entry was “inactive”.

`CN(c1ccccc1)S(=O)(=O)c1ccc(C(=O)N2CCN(c3ccccc3Cl)CC2)cc1`: the Potency entry was “inactive”.

Regarding `Cc1cc(O)cc(O)c1C(=O)Cc1cnn(-c2ccccc2)c1`, the Potency entry was “inactive”.

As for `Cc1occc1C(=O)Nc1cccc(S(=O)(=O)N2CCOCC2)c1`, the Potency result is “inactive”.

On to `O=C(Nc1cccc(S(=O)(=O)N2CCOCC2)c1)C12CC3CC(CC(C3)C1)C2`, for which the Potency result was “inactive”.

As for `O=C(COC(=O)c1ccccc1O)NCc1ccco1`, the Potency result was “inactive”.

With `CC1CCCC(NC(=O)c2cc(S(=O)(=O)N3CCCCC3)ccc2Cl)C1C` (configuration not stated), the Potency entry was “inactive”.

Consider `COC(=O)C1C(=O)c2c([nH]c(C(=O)OCCSC)c2C)CC1C` (configuration not stated), for which the Potency was 16.4 µM (active).

For `COC(=O)[C@]1(CC(C)C)N[C@H](c2ccc(SC3CCCCC3)cc2)[C@@H]2C(=O)N(C)C(=O)[C@@H]21`, the Potency result is “inactive”.

`CC(=O)c1sc(N/N=C\c2ccc(C)cc2)nc1C`: the Potency was 18.4 µM (active).

As for `CCCCN1Cc2c(nc3cc(-c4ccccc4)[nH]n3c2=O)C1=O`, the Potency entry is “inactive”.

In the case of `O=C(CNC(=O)c1ccccc1F)c1ccc(Br)cc1`, the Potency is 5.17 µM (active).

On to `CCN(C(=O)CSc1nnnn1-c1ccc(OC)cc1)C1CCS(=O)(=O)C1` (configuration not stated), for which the Potency result was “inactive”.

On to `Nc1ncc(-c2cc3ccccc3oc2=O)s1`, for which the Potency is 2.59 µM (active).

For `O=C(OCCN1C(=O)c2ccccc2C1=O)[C@@H]1CC(O)CN1S(=O)(=O)c1ccccc1[N+](=O)[O-]` (some centres not stated), the Potency result is “inactive”.

As for `CC(C)Cc1cc(C(=O)Nc2cc(Br)ccc2O)no1`, the Potency was 8.2 µM (active).

Consider `CCNC(=O)N(CC)C[C@H]1N[C@@](CC)(C(=O)OC)[C@H]2C(=O)N(Cc3ccccc3)C(=O)[C@@H]12`, for which the Potency entry is “inactive”.

For `CCCN(CC1CC1)C(=O)COC(=O)c1ccc(C)cc1O`, the Potency result was “inactive”.

As for `O=C(Nc1ccncc1)c1cc2ccccc2o1`, the Potency result was “inactive”.

For `CN(CC(=O)O)C(=O)c1ccccc1`, the Potency result is “inactive”.

As to `COc1cc(OC)cc(C(=O)N[C@H](C(=O)NNC(=O)c2ccc(Br)cc2)C(C)C)c1`, the Potency result was “inactive”.

For `COc1ccc(-c2[nH]nc(-c3ccccc3)c2-c2nc3ccccc3[nH]2)cc1`, the Potency result is “inactive”.

In the case of `NC(=O)Nc1ccc(C(=O)OCC(=O)NC2CCCc3ccccc32)cc1` (configuration not stated), the Potency entry was “inactive”.

Turning to `C=CCN(C(=O)Nc1ccc2c(c1)nc(C)n2C)c1ccccc1`, the Potency entry was “inactive”.

`Cc1csc(=O)n1CC(=O)Nc1ccc(S(C)(=O)=O)cc1`: the Potency entry was “inactive”.

`COc1cc(OC)cc(C(=O)Nc2ccc(-c3nc4ccccc4o3)c(O)c2)c1`: the Potency result is “inactive”.

Turning to `CN(CCc1ccccc1)C(=O)c1cccc(NC(=O)Cc2ccc([N+](=O)[O-])cc2)c1`, the Potency result was “inactive”.

As for `O=C(COC(=O)c1ccc(F)cc1)NCC1COc2ccccc2O1` (configuration not stated), the Potency result is “inactive”.

`O=C(Nc1ncccc1O)c1ccc(C(=O)c2ccccc2)cc1`: the Potency was 18.3 µM (active).
